This is an account of results in PubChem BioAssay.

The target in the test is Carbonic anhydrase 2 (Homo sapiens) (UniProt P00918). In words: CAII small-molecule binders, profiling panel, biochemical, small-molecule microarray, Alexa647-labelled CAII (AID 1122). As to conditions: CAII-A647 binding fluorescence, higher = more signal.
`[N-]=[N+]=Nc1ccccc1[C@H]1OC(c2ccc(OCCCO)cc2)=N[C@@]1(CCS(=O)(=O)c1ccccc1)C(=O)N1CCCCC1` had a composite z-score of 0.647. `CN(C)CCCNC(=O)[C@@H]1c2ccccc2C(=O)N(CC23CC4CC(CC(C4)C2)C3)[C@H]1c1ccc(CO)cc1`: the composite z-score came to 0.344.

In turn, `COC(=O)[C@]1(CCS(=O)(=O)c2ccccc2)N=C(c2ccc(OCCCO)cc2)O[C@@H]1c1ccccc1CN=[N+]=[N-]` registered a composite z-score of 0.416.

`O=C(NC1CC1)[C@@H]1c2ccccc2C(=O)N(Cc2ccccc2)[C@H]1c1ccc(CO)cc1` registered a composite z-score of 0.698. To `COC(=O)C1(Cc2ccccc2)C=C2C(=C(c3ccccc3)C(=O)C2C)CN1` (stereo unspecified) belongs 0.725; to `NC(N)=NCc1cn(CCc2c[nH]c3ccccc23)nn1`, 0.633; to `CC(=O)n1cc(C(O)C2C=CC3C(=O)N(c4ccccc4)C(=O)C3N2Nc2ccccc2)c2ccccc21` (stereo unspecified), 0.788. Under `CC(C)C(O)C1C=CC2C(=O)N(C)C(=O)C2N1N(c1ccccc1)c1ccccc1` (stereo unspecified) stands 0.697. Regarding `C=C(CCCC)/C(=C/C[C@@H](OC(C)=O)c1ccc(CO)o1)c1cc(C(=O)OC)ccc1OC`, the composite z-score worked out at 0.57. Consider `COCCOC(=O)N1C(=O)[C@@]2(c3cc(C#Cc4ccc(OC)cc4)ccc31)[C@H](C(=O)N1CCCCCCC1)[C@H]1C(=O)O[C@H](c3ccccc3)[C@H](c3ccccc3)N1[C@@H]2c1ccc(O)cc1`, for which the composite z-score is 0.168.

For `C#CCNC(=O)[C@H](Cc1ccccc1)NC(=O)[C@@H](N=[N+]=[N-])C(C)C`, the composite z-score was found to be 0.179. Regarding `COc1c(C)cc(-c2cc3c(c(-c4ccccc4)n2)[Si](C(C)C)(C(C)C)OC3)cc1C`, the composite z-score was -0.185.

`CN(C)CCCCNC(=O)[C@H]1C[C@H]2C(=O)N[C@@H](CCCCN(C)C)C(=O)N2[C@H]1c1cccc(OCCO)c1` returned a composite z-score of 0.18. `COC(=O)C1(Cc2ccccc2)C=C2C(=C(C(C)C)C(=O)C2C)CN1` (stereo unspecified) returned a composite z-score of 0.676.

In turn, `[N-]=[N+]=NCc1ccccc1C[C@@]1(C(N)=O)N=C(c2ccc(OCCCO)cc2)O[C@@H]1c1ccccc1CN=[N+]=[N-]` returned a composite z-score of 0.549.

Take `C=CCNC(=O)[C@@H]1[C@H]2C(=O)O[C@H](c3ccccc3)[C@H](c3ccccc3)N2[C@H](c2ccccc2OCCO)[C@@]12C(=O)N(C(=O)OCCOC)c1ccc(C#CC3=CCCCC3)cc12`: the composite z-score came out at 0.467. Compound `[N-]=[N+]=NCc1ccccc1C[C@@]1(C(=O)NCCN2CCOCC2)N=C(c2ccc(OCCCO)cc2)O[C@@H]1c1ccccc1N=[N+]=[N-]` displayed a composite z-score of 0.419. To `O=C1OCC=C[C@H]2OC34C=CCN(c5ccc(Cl)cc5)C(=O)[C@H]3N(CCCCCO)C(=O)[C@@H]4[C@@H]12` (stereo partly specified) belongs 0.807; to `CN(C)C(=O)[C@]1(CCC(=O)OC(C)(C)C)N=C(c2ccc(OCCCO)cc2)O[C@@H]1c1ccccc1`, 0.469; to `CCCNC(=O)[C@@]1(c2ccc([N+](=O)[O-])cc2)CC(=O)N(C2CCCCC2)[C@@H]1c1ccc(CO)cc1I`, 0.71. Regarding `COC(=O)C[C@H]1O[C@]2(C(=O)N(C)c3ccccc32)[C@@H](C)[C@@H]1[Si](C)(C)c1ccc(C)cc1`, the composite z-score was determined as 0.0614. Compound `COCCOC(=O)N1C(=O)[C@@]2(c3cc(C#CC4(O)CCCCCC4)ccc31)[C@H](c1ccccc1OCCO)N1[C@H](c3ccccc3)[C@H](c3ccccc3)OC(=O)[C@H]1[C@@H]2C(N)=O` displayed a composite z-score of 0.378. Under `CO[C@H]1O[C@H](CO)[C@@H](OC(=O)c2ccc(Br)cc2)[C@@H]2OC(=O)[C@@H](Cc3ccc4ccccc4c3)C/C=C/C[C@H](Cc3ccc4ccccc4c3)C(=O)O[C@@H]12` stands 0.63; under `COCCCNC(=O)[C@]1(Cc2ccccc2N=[N+]=[N-])N=C(c2ccc(OCCCO)cc2)O[C@@H]1c1ccccc1N=[N+]=[N-]`, 0.666; under `C=CCOC(=O)[C@H]1[C@@H]2C(=O)O[C@@H](c3ccccc3)[C@@H](c3ccccc3)N2[C@@H](c2ccc(OCCOC(=O)[C@H]3C[C@H]4C(=O)N[C@@H](CCCC[N+](C)(C)C)C(=O)N4[C@H]3c3cccc(OCCO)c3)cc2)[C@]12C(=O)Nc1ccc(I)cc12`, 0.108. To `COc1ccc(NN2C(C(O)c3ccco3)C=CC3C(=O)N(C4CCCCC4)C(=O)C32)cc1` (stereo unspecified) belongs 0.377. Under `O=C1NC(=O)C2C1C=CC(C(O)c1ccc(Br)cc1)N2Nc1ccccn1` (stereo unspecified) stands 0.822; under `C[C@]1(C(=O)O)c2ccccc2C(=O)N(Cc2ccccc2)[C@H]1c1ccc(CO)cc1`, 0.756. Regarding `COCCOC(=O)N1C(=O)[C@@]2(c3cc(C#CC4(O)CCCCCC4)ccc31)[C@H](C(N)=O)[C@H]1C(=O)O[C@H](c3ccccc3)[C@H](c3ccccc3)N1[C@@H]2c1ccc(O)cc1`, the composite z-score was found to be 0.181.

As to `CCN(CC)c1ccc(N2CC=CC34O[C@@H]5/C=C\CCC(C)OC(=O)C5[C@H]3C(=O)N(CCO)[C@@H]4C2=O)cc1` (stereo partly specified), the composite z-score was 0.818.

In the case of `CCOC(=O)C[C@H]1[C@H](OC(=O)c2ccccc2-c2ccccc2)[C@@H](NC(=O)CC(C)C)c2cc(OCCCO)ccc2N1C(=O)c1ccc2ccccc2n1`, the composite z-score is 0.431. To `O=C1O[C@@H](c2ccccc2)[C@@H](c2ccccc2)N2[C@@H](c3ccccc3OCCO)[C@]3(C(=O)Nc4ccc(C#CC5=CCCCC5)cc43)[C@@H](C(=O)NC[C@H](O)c3ccccc3)[C@H]12` belongs 0.211; to `C=CCOC(=O)[C@@H]1[C@H]2C(=O)O[C@H](c3ccccc3)[C@H](c3ccccc3)N2[C@H](c2ccc(OCCOC(=O)[C@H]3C[C@H]4C(=O)N[C@@H](CC(C)C)C(=O)N4[C@H]3c3ccc(O)cc3)cc2)[C@@]12C(=O)Nc1ccc(I)cc12`, 0.609. Consider `NCCCCCCNC(=O)[C@H]1C[C@H]2C(=O)N[C@@H](Cc3ccccc3)C(=O)N2[C@H]1c1ccc(O)cc1`, for which the composite z-score was found to be 0.778. In the case of `O=C1OCC=C[C@H]2OC34C=CCN(Cn5nnc6ccccc65)C(=O)[C@H]3N(CCCCCCO)C(=O)[C@@H]4[C@@H]12` (stereo partly specified), the composite z-score was 0.904.

`COc1ccc([Si](C)(C)[C@H]2[C@H](CCn3cc([C@H](O)c4ccccc4)nn3)O[C@@]3(C(=O)N(Cc4ccc(N5CCC5=O)cc4)c4ccccc43)[C@@H]2C)cc1` came in with a composite z-score of 0.0133.
